Screening data (PubChem)
p53 mut binder – binders of human mutant p53, primary screen, biochemical, small molecule microarray, anti-GST fluorescence | small molecule microarray binding | AID 624136, 2012 | calls only | hit rate 0.4% among 17,000;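 active means compounds whose four printed spots each glow above background more than chance allows, each with a p-value under 7%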
p53 PUMA act – mutant p53 pathway re-activators, primary screen, cell-based, SW480, luciferase, single point, HTS | SW480 PUMA-promoter luciferase, p53 mutant reactivation | activation, % at 9.98 µM | hit rate 1.5% among 28,000; in the data active means activation above about 52%
Myc binder – binders of human c-Myc, primary screen, biochemical, small molecule microarray, anti-His fluorescence; Myc proto-oncogene protein (Homo sapiens), P01106; His-c-Myc binding; calls only; hit rate 1.5% among 17,000; AID 624141, 2012;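 active means spot fluorescence over background with P-value below 7% in all four replicate spots, showing protein binding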;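 further: score is binary with 100 for all four spots passing and 0 otherwise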
Target sequence (P01106 whole entry, looked up): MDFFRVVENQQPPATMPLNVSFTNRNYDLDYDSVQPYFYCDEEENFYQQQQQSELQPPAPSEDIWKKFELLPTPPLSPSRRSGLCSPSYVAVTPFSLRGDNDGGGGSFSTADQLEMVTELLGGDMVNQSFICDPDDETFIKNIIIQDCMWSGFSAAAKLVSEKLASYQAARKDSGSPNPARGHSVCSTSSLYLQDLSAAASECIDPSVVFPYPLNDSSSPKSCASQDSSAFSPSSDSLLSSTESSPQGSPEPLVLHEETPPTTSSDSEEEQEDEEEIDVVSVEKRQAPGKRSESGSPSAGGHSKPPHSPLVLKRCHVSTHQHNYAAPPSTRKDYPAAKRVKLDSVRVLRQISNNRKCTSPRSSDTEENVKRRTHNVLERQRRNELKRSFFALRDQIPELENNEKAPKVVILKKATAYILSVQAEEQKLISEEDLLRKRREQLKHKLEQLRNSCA
STAT3 binder – STAT3 binders, primary screen, biochemical, small molecule microarray, single point, set 2 | Signal transducer and activator of transcription 3 (Homo sapiens), P40763 | His-STAT3 binding, anti-His fluorescence | calls only | hit rate 0.2% among 17,000 | AID 624138, 2012;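 active means compounds whose four printed spots each show fluorescence over background unusually high for their array block, chance value under 7%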
NFkB SMM – binders of NF-kB p50 subunit, primary screen, biochemical, small molecule microarray, anti-His fluorescence; anti-His fluorescence binding; Nuclear factor NF-kappa-B p105 subunit (Homo sapiens), P19838; AID 624139, 2012; calls only; hit rate 1.3% among 17,000;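 active means spot fluorescence over background significantly raised, with a chance value under 7% in all four replicate spots of the compound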;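 further: probe protein is his-tagged human p50 processed subunit at 1 µg/ml; raw spot fluorescence signals with no normalization applied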
Active calls of the source: *; i = inactive; . = not tested or not shown; + = active, no number. Compounds with a hit are over-represented: about 2.6% of the library has one in this group of screens.

SMILES	p53 mut binder	p53 PUMA act	Myc binder	STAT3 binder	NFkB SMM
CCc1ccc(C(Nc2cc(C)ccn2)c2ccc3cccnc3c2O)cc1 (centres undefined)	+	-42.9	i	i	i
COc1ccc(C(=O)NCC(=O)Nc2ccccc2C(F)(F)F)cc1OC	.	-12.4	.	.	.
C[C@H]1CCCCO[C@H](CN(C)C)[C@@H](C)CN([C@@H](C)CO)C(=O)c2cc(NC(=O)Nc3ccccc3)ccc2O1	i	-1.8	i	i	i
CN1CCN(C(=O)CN(c2cccc(Cl)c2)S(=O)(=O)c2ccc(Cl)cc2)CC1	.	-3.9	.	.	.
Cc1noc(C)c1NC(=O)N(C)C[C@@H]1OCCCC[C@H](C)Oc2ccc(NS(=O)(=O)c3cccs3)cc2C(=O)N([C@H](C)CO)C[C@@H]1C	i	-3.9	i	i	i
COC(=O)C(CC#Cc1ccc2c(c1)[C@]1(C(=O)N2)[C@H](C(N)=O)[C@H]2C(=O)O[C@H](c3ccccc3)[C@H](c3ccccc3)N2[C@@H]1c1ccc(OCCO)cc1)C(=O)OC	i	.	i	i	i
O=C1O[C@H](c2ccccc2)[C@H](c2ccccc2)N2[C@H]1[C@@H](C(=O)N1CCCCCCC1)[C@]1(C(=O)Nc3ccccc31)[C@H]2c1ccc(O)cc1	+	.	+	i	+
CCCn1cnc2cc(NCc3ccccn3)ccc21	i	77.5*	i	i	i
COC(=O)C(CC#Cc1ccc2c(c1)[C@]1(C(=O)N2)[C@H](C(N)=O)[C@H]2C(=O)O[C@H](c3ccccc3)[C@H](c3ccccc3)N2[C@@H]1c1ccccc1OCCO)C(=O)OC	+	.	i	i	i
COC(=O)C(CC#Cc1ccc2c(c1)[C@]1(C(=O)N2)[C@H](c2ccc(OCCO)cc2)N2[C@H](c3ccccc3)[C@H](c3ccccc3)OC(=O)[C@H]2[C@@H]1C(=O)N1CCCCCCC1)C(=O)OC	+	.	i	i	i
COc1ccc(CO[C@H]2O[C@H](CO)[C@@H](O)[C@H](O)[C@H]2NC(C)=O)c2cc(C)oc12	i	-1.0	i	i	i
COCC1OC(OC(C)(C)C2CCC3(C)C=C(C4CCC5C4(C)CC(O)C4OC(C(C)(C)OC6OC(CO)C(O)C(O)C6NC(C)=O)CCC45C)CCC3O2)C(NC(C)=O)C(O)C1O (centres undefined)	i	-24.8	+	i	+
Cc1ccc2nc(SCc3nc4ccccc4n3C)[nH]c2c1	i	61.8*	i	i	i
Cc1noc(C)c1NC(=O)Nc1cccc2c1O[C@@H](CN(C)Cc1ccc(Cl)c(Cl)c1)[C@@H](C)CN([C@H](C)CO)C2=O	i	-2.8	i	i	i
C[C@@H]1CCCCO[C@H](CN(C)C(=O)CCC(F)(F)F)[C@H](C)CN([C@@H](C)CO)C(=O)c2cc(NC(=O)Nc3ccc4c(c3)OCO4)ccc2O1	i	-94.8	i	i	i
CSc1nncc(-c2ccc(Cl)cc2)n1	.	63.2*	.	.	.
Cc1noc(C)c1S(=O)(=O)Nc1ccc2c(c1)C(=O)N([C@@H](C)CO)C[C@@H](C)[C@@H](CN(C)C(=O)Nc1ccccc1)OCCCC[C@H](C)O2	i	-9.0	i	i	i
O=C1O[C@@H](c2ccccc2)[C@@H](c2ccccc2)N2[C@@H](c3ccc(O)cc3)[C@]3(C(=O)Nc4ccccc43)[C@@H](C(=O)N3CCCCCCC3)[C@H]12	i	.	i	i	i
CC(C(=O)Nc1ccc(I)cc1)N(c1ccc(Cl)cc1)S(C)(=O)=O (centres undefined)	.	-12.2	.	.	.
Cc1noc(C)c1S(=O)(=O)Nc1ccc2c(c1)C(=O)N([C@H](C)CO)C[C@H](C)[C@@H](CN(C)C(=O)Nc1cccc3ccccc13)OCCCC[C@H](C)O2	i	.	+	i	+
Cc1ccc(-c2cc(C(=O)NCc3cccnc3)no2)cc1	.	91.3*	.	.	.
COc1cc2c(cc1NC(=O)Cc1ccccc1[N+](=O)[O-])oc1ccccc12	.	86.6*	.	.	.
C[C@@H]1CN([C@@H](C)CO)C(=O)c2cc(NS(C)(=O)=O)ccc2O[C@H]1CN(C)CC1CC1	i	3.2	i	i	i
C[C@H]1CCCCO[C@@H](CN(C)C(=O)Nc2ccc(F)cc2)[C@@H](C)CN([C@@H](C)CO)C(=O)c2cc(N(C)C)ccc2O1	i	-1.6	i	i	i
CCCn1nnc(NC(=O)C(C)Oc2ccc(Cl)cc2Cl)n1 (centres undefined)	i	-3.0	i	i	i
SMILES	p53 mut binder	p53 PUMA act	Myc binder	STAT3 binder	NFkB SMM
O=C(COc1ccc(S(=O)(=O)N2CCCC2)cc1Cl)Nc1ccccc1F	.	6.4	.	.	.
C[C@H]1CN([C@@H](C)CO)C(=O)c2cc(NC(=O)C3CC3)ccc2O[C@@H]1CN(C)Cc1ccncc1	i	0.9	i	i	i
C[C@H](CO)N1C[C@H](C)[C@H](CN(C)CC2CCCCC2)Oc2c(NS(=O)(=O)c3ccc(F)cc3)cccc2C1=O	.	9.1	.	.	.
COc1ccc(-c2coc3cc(OC(C)=O)cc(OC(C)=O)c3c2=O)cc1	i	129.6*	i	i	i
COc1ccc(OC)c(C2N=C(Nc3nc4ccccc4s3)NC3=C2C(=O)CC(C)(C)C3)c1 (centres undefined)	i	-50.9	i	i	i
O=c1n(-c2ccc(F)cc2)nc2n1CCCN2	.	66.9*	.	.	.
